Screen size: about 93,000 compounds; about 180 (0.19%) were called active. The list comes from a sample in which actives are over-represented; it also holds similar structures and randomly drawn compounds. Unmarked numbers belong to inactive results.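 Rule for the calls: active = activation above the screen mean plus 3 SD, with well images confirming the hit on visual review (cut at about 28% in these data, passing the limit was not always enough); inconclusive = activation above that limit but images do not confirm it; inactive = activation not above that limit.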

This assay in a line: enhancers of endothelial VCAM-1 upregulation by TNFa – imaging, HUVEC, TNFa stimulus, immunofluorescence, primary screen (AID 808).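 Note: signal is the number of cytoplasmic VCAM-1 stained grains per positive cell.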 The settings on record: HUVEC TNFa-stimulated VCAM-1 immunofluorescence, high-content imaging; at 2 µM; hits give high values; scaled per plate to unstimulated/TNFa-only wells.
Consider `Cc1cccc(N=C2NC(=O)CS2)c1C`, for which the activation is -97.1%.

On to `Cc1[nH]c2ccccc2c1C(=O)CSCC(=O)O`, for which the activation was 4.2%. Next, `O=C(NCCN1CCOCC1)[C@H](Cc1ccccc1)N1C(=O)c2ccccc2C1=O`: -8.5%; `COc1ccc(-n2nnnc2SCC(=O)c2ccc(OC)c(OC)c2)cc1`: -6.6%; `Cc1ccc(S(=O)(=O)N2CCCC2C(=O)NCc2ccco2)cc1` (configuration not stated): 6.4%.

On to `Cc1ccc(F)cc1NC(=O)c1ccc2c(c1)OCO2`, for which the activation was -96.8%. For `O=C(NCc1ccco1)c1sc2cccc(F)c2c1Cl` the value was 0.7%; for `Cc1noc(C)c1CSCC(=O)Nc1nc2ccc(Oc3ccccc3)cc2s1`, -4.3%.

`CC1(C)C2CCC13CS(=O)(=O)NC3C2` (configuration not stated): the activation was 19.3%. As to `CSc1ccc(CCNC(=O)C2CCN(c3nnc(-n4cccc4)s3)CC2)cc1`, the activation was -2.8%.

With `Cn1cnc([N+](=O)[O-])c1Nc1ccccc1O`, the activation is 17.4%. Next, `CSc1nnc2c(n1)OC(c1cn(C)c3ccccc13)N(C(C)=O)c1ccccc1-2` (configuration not stated): -5%; `O=C(c1ccco1)N1CCN(CC(=O)N(C2CCCCC2)C2CCS(=O)(=O)C2)CC1` (configuration not stated): -39.3%. With `COCCNS(=O)(=O)c1cc(Br)ccc1OC`, the activation is 35.9% (active).

For the molecule `O=C1c2ccccc2C(=O)c2c1cccc2N1CCN(Cc2ccccc2)CC1`, the activation is 8.5%.

Turning to `Cc1c(C(=O)OCC(=O)N(CCC#N)c2ccccc2)oc2c1ccc1ccccc12`, the activation was -4.9%. Regarding `O=C(NCc1cccnc1)Nc1ccccc1F`, the activation was 10.6%.

Take `Cc1cc(Nc2ccccc2)n(CCC#N)n1`: the activation is -2.1%. `CCCc1cc(=O)[nH]c(SCc2ccc(C#N)cc2)n1`: the activation is -3%.

For `Cc1ccc(S(=O)(=O)NC(=O)N2CCCC(C)(C)C2)cc1`, the activation is 4.1%. Turning to `COc1ccc(Nc2cc(=O)oc3ccccc23)cc1`, the activation is -88.9%.

As to `CCc1ccc2oc(=O)cc(CN3CCCCC3C)c2c1` (configuration not stated), the activation is -6.7%. For `CCC(CC)c1nnc(NS(=O)(=O)Cc2ccccc2)s1` the value was 11.2%; for `C=CCOc1ccc(/C=N/n2cncn2)cc1OC`, 4.4%. Next, `COCCNC(=O)c1snc2ccc(Cl)cc12`: 11.1%. For `CCOCc1nnc(NC(=O)CSc2ccc(C)cc2)s1` the value was 5.6%. With `C=CCn1c(COc2ccccc2F)nnc1SCC(=O)N1CC(=O)Nc2ccccc21`, the activation is -4.4%.
